Laboratory results from PubChem BioAssay AID1117319 (Southern Research Institute, 2015).
“And” between values parts separate entries of the source, which are not always exact repeats. Equal values may be shown once. Among all 260,000 compounds or so, about 1,500 (0.58%) were called active. About 5% were inconclusive and are not listed.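 How the source made its calls: active means inhibition above a set limit at one or more doses, reproduced on every date tested; inconclusive means results disagree between test dates, or hit never tested in dose response; inactive means the rest.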 Only a sample is shown. Potency and affinity values are given separately.

target: Virion infectivity factor (Human immunodeficiency virus type 1 group M subtype B (isolate BH10)) + Virion infectivity factor (Human immunodeficiency virus type 1 group M subtype B (isolate BRU/LAI)) + Virion infectivity factor (Human immunodeficiency virus type 1 group M subtype B (isolate PCV12)) + Virion infectivity factor (Human immunodeficiency virus type 1 group M subtype B (isolate HXB2)) + DNA dC->dU-editing enzyme APOBEC-3G (Homo sapiens) (UniProt P69720+P69721+P69722+P69723+Q9HC16); experiment: inhibitors of Vif binding to APOBEC3G peptide, primary screen, biochemical, TR-FRET, GST-Vif 1-94, biotin-A3G peptide, dose response retest (AID 1117319); settings: hits give high values;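 further: Vif residues 1-94 fused to GST binding biotinylated APOBEC3G peptide 110-148; 0% = full assay without inhibitor and 100% = GST in place of GST-Vif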

inhibition, inactive:
O=C(COC(=O)c1ccccc1Sc1ccc(C(F)(F)F)cc1[N+](=O)[O-])NC(=O)NC1CCCC1 -2.59%
CCCN1C(=O)/C(=c2\sc3nc(=O)c(Cc4ccc(C)cc4)nn3c2=O)c2ccccc21 1.89%
CC1(C(=O)O)CCC(C(=O)NNC(=O)c2ccccc2O)C1(C)C (configuration not stated) -0.63%
COc1cc(/C=C2\SC(=O)N(CCNC(=O)c3c(C)noc3C)C2=O)cc(OC)c1OC -5.96%
Cc1ccc(S(=O)(=O)N2CCOCC2)cc1NC(=O)COC(=O)c1ccc2c(c1)OCCO2 -7.03%
O=C1N/C(=C/c2cccn2-c2ccc(F)cc2)C(=O)N1Cc1ccccc1F 5.17%
O=C1N/C(=C/c2cccn2-c2ccccc2)C(=O)N1Cc1ccc(F)cc1 15.6%
COc1ccc(NC(=O)CN(C)C(=O)C2CC(=O)N(c3cccc4ccccc34)C2)cc1 (configuration not stated) 2.19%
COc1cc2c(cc1OC)C(c1cccc(OC)c1OC)CC(=O)N2 (configuration not stated) 2.22%
COc1cc(C2CC(=O)Nc3cc(C)c(C)cc32)cc(OC)c1OC (configuration not stated) -9.63%
O=C(NCC(=O)N(c1ccc2c(c1)OCO2)C(C(=O)NC1CCCC1)c1ccncc1)c1ccco1 (configuration not stated) 21.4%
CC(C)(C)NC(=O)C(c1ccncc1)N(C(=O)CNC(=O)c1ccco1)c1ccc(F)cc1 (configuration not stated) 5.09%
COc1cccc(NC(=O)CN(C)C(=O)CCCc2nc3ccccc3c(=O)[nH]2)c1 4.69%
CCCCCOc1ccc(C2NC(=O)NC2=O)cc1 (configuration not stated) 0.64%
CCN(c1ccc(OC)cc1)S(=O)(=O)c1nnc(NC(=O)COc2ccccc2)s1 6.53%
O=C(CN1C(=O)CCSc2ccccc21)Nc1ccc2c(c1)OCCO2 4.27%
COC(=O)c1ccc(COc2ccccc2/C=C(\C#N)C(=O)Nc2c(C)cccc2C)cc1 -2.89%
COC(=O)c1ccc(COc2ccccc2/C=C(\C#N)C(=O)Nc2ccc(C)cc2)cc1 -4.01%
COCCNC(=O)C1(C)Oc2ccccc2NC1=O (configuration not stated) 1.83%
Cc1oc(-c2ccccc2F)nc1CS(=O)(=O)CC(=O)N1CCN(Cc2ccccc2)CC1 5.89%
CCOC(=O)CN(C(=O)CSc1nnc(COc2ccc(OC)cc2)n1C)c1ccccc1 0.19%
COc1ccc(-c2nnn(CC(=O)c3ccc4c(c3)OCCO4)n2)cc1OC 21.5%
CCOc1ccc(-c2nnn(CC(=O)c3ccc4c(c3)OCCO4)n2)cc1 -11.1%
CN(C)c1ccc(CNC(=O)C2CCN(S(=O)(=O)c3ccc4c(c3)oc(=O)n4C)CC2)cc1 -3.31%
CCC1=NNc2cccc3c(OC)ccc1c23 10.8%
COc1ccc2c3c(cccc13)OCC2=O 24.2%
COc1ccccc1NC(=O)c1nnn(Cc2ccccc2)c1NC(=O)C(F)(F)F 0.14%
CCn1cc(S(=O)(=O)Nc2nc3ccc(OC)cc3s2)cn1 -2.85%
Nc1ccccc1SCc1ccccc1 -5.9%
Cn1c(SCc2ccccc2)nccc1=O 1.19%
CCOC(=O)c1nnc2cc(-c3ccc(Br)cc3)nn2c1C 1.62%
COc1ccccc1OCCSc1nc(N)cc(N)n1 4.3%
COc1ccc2nc3cccc(OC)c3nc2c1 15.1%
COc1ccc2nc3ccccc3nc2c1NC(=O)c1ccc(Br)cc1 -5.53%
Cc1ccc(-n2nc(-c3ccco3)cc2C(=O)NCc2cccnc2)cc1 9.86%
CCOC(=O)c1cc(-c2ccco2)nn1-c1ccc(C)cc1 -3.18%
CN(C)C(=O)CSc1nnc([C@H](Cc2ccccc2)NC(=O)OC(C)(C)C)o1 -2.79%
O=S1(=O)N=C(Nc2ccc(N3CCOCC3)c(Cl)c2)c2ccccc21 12.7%
O=C(CCC(=O)c1cccs1)NCc1ccc(Cl)cc1 1.67%
CCCC(=NCc1ccccc1)C1=C(O)C(C(=O)OC)C(C)(C)CC1=O (configuration not stated) 3.41%
CCC(=NCc1ccccc1)C1=C(O)C(C(=O)OC)C(C)(C)CC1=O (configuration not stated) 5.76%
CCCC(=Nc1ccccc1)C1=C(O)C(C(=O)OC)C(C)(C)CC1=O (configuration not stated) 26.8%
CCCC(=O)C1=C(O)C(C(=O)OC)C(C)(C)CC1=Nc1ccc(N)cc1 (configuration not stated) 0.65%
O=S(=O)(NCCN1CCN(S(=O)(=O)c2ccccc2F)CC1)c1ccccc1F 1.35%
O=C1NC(=O)/C(=C\c2cn(CC(=O)N3CCOCC3)c3ccccc23)S1 -3.19%
O=C(COC(=O)/C=C/c1cc(Br)ccc1F)Nc1ccc2[nH]c(=O)[nH]c2c1 -2.89%
Cc1cccc(N2CC(C(=O)O)CC2=O)c1 (configuration not stated) -2.42%
Cc1ccc(SCC(=O)Nc2nnc(-c3ccco3)o2)cc1 6.62%
CC(=O)Nc1ccc(N=Cc2c(O)c3ccccc3oc2=O)cc1 -14.5%
Cc1ccc(-c2oc3ncnc(N)c3c2-c2ccc(C)cc2)cc1 -8.91%
COc1ccc(-c2oc3ncnc(N)c3c2-c2ccccc2)cc1 -1.94%
Cc1c(NC(=O)COc2ccc(C(C)C)cc2)c(=O)n(-c2ccccc2)n1C -8.62%
CCCCCCC(O)(c1ccccc1)C(CN1CCOCC1)c1ccccc1 (configuration not stated) 0.34%
Cc1noc(N)c1C(=O)Nc1ccc(F)c(Cl)c1 -9.43%
CCc1noc(C)c1C(=O)Nc1ccc(F)c(F)c1 -2.68%
Cc1nc2scc(-c3ccc(Cl)cc3)c2c(=O)o1 19.2%
CCOc1ccc(C(=O)COc2ccc(NC(C)=O)cc2)cc1 6.05%
CCOC(=O)C1=C(N)n2c(s/c(=C\c3cccs3)c2=O)=C(C(=O)OCC)C1c1cccs1 (configuration not stated) -6.07% and -0.48%
CCOC(=O)C1=C(N)n2c(s/c(=C\c3ccncc3)c2=O)=C(C(=O)OCC)C1c1ccncc1 (configuration not stated) -12.8%
CCOC(=O)C1=C(N)n2c(s/c(=C/c3ccccc3)c2=O)=C(C(=O)OCC)C1c1ccccc1 (configuration not stated) -3.94%
CCOC(=O)C1=c2s/c(=C\c3ccncc3)c(=O)n2C(N)=C(C(=O)OC)C1c1ccncc1 (configuration not stated) -6.47%
CCOC(=O)C1=c2s/c(=C\c3cccnc3)c(=O)n2C(N)=C(C(=O)OC)C1c1cccnc1 (configuration not stated) -8.08%
CCOC(=O)C1=C(C)NC(C)=C(C(=O)OCC)C1c1ccco1 22.4%
Cc1cc(SCC(=O)OC(C)C(=O)N(C)c2ccccc2)nc2ccccc12 (configuration not stated) -7.66%
COC(=O)c1ccc(CNC(=O)Cn2nnnc2CN(C)C(C)C)cc1 -4.98%
COCCNC(=O)CSc1cc(-c2ccccc2)c2ccc(OC)cc2n1 -24.8%
COc1ccccc1CNC(=O)c1ccc(OC(C)C)cc1 -1.85%
O=C(NCc1cccnc1)c1nn2cccnc2c1Cl 14.7%
O=C(CSc1nnc2ccccn12)NNC(=O)c1cccc([N+](=O)[O-])c1 -9.15%
COc1cc2nc(CCc3ccccc3)oc(=O)c2cc1OC 19.2%
N#Cc1ccc2c(c1)nc1ccccn12 16.5%
Clc1cc2nc3ccccn3c2cc1Cl -1.52%
CC1=CN2CC(O)CN=C2C=C1 (configuration not stated) -3.44%
Cc1cnc(C(=O)OCC(=O)N(Cc2ccccc2)C(C)(C)C)cn1 -7.28%
Cc1cc(C(=O)OCC(=O)c2ccc3c(c2)OCCO3)c(C)o1 7.16%
COC(=O)CCN(C(=O)c1ccc(Cl)c([N+](=O)[O-])c1)c1ccccn1 21.1%
O=[N+]([O-])c1ccc2c(c1)N([O-])C1(CCCCC1)[N+]2=O -0.91%
CN1c2ccc([N+](=O)[O-])cc2N(C)C1(C)c1ccccc1 (configuration not stated) -8.03%
O=C(COC(=O)c1ccc(S(=O)(=O)N2CCOCC2)cc1)Nc1ccccc1F -5.99%
C=CCN(CC=C)C(=S)NC(=O)c1ccc(C)c(Br)c1 3.99%
C=CCN(CC=C)C(=S)NC(=O)c1ccc(OC)c(Br)c1 3.9%
C[n+]1ccn(CC(=O)c2cccs2)c1 -0.3%
O=[N+]([O-])c1ccc2nc(CN3CCCCC3)[nH]c2c1 -2.67%
Nc1ccc(C(=O)NCCCCCCNC(=O)c2ccc(N)cc2)cc1 -3.48%
Nc1ccc(C(=O)C(=O)c2ccc(N)cc2)cc1 -4.86%
CC(C)=CCN1CCN(Cc2cccn2-c2nccs2)CC1CCO (configuration not stated) 3.13%
C/C(=N\NC(=O)CNC(=O)c1ccco1)c1ccc(Br)cc1 -0.8%
COc1ccc(/C=C/c2nc3ccccc3c(=O)n2-c2cccc(C(=O)O)c2)cc1 -12.6%
CCn1c(/C=C/c2ccc(O)c(O)c2)nc2ccccc2c1=O 23.1%
N#Cc1c(N)sc2c1CCCCCC2 22.4%
CC1(C)Cc2c(C#N)c(N)sc(=S)c2CO1 18.9%
CS(=O)(=O)N1CCC(C(=O)Nc2cccc(C(F)(F)F)c2)CC1 30.5%
COc1ccc(CCNC(=O)COC(=O)/C=C/c2ccc3c(c2)OCO3)cc1 -7.05%
COc1ccc(CCn2c(N)cc(=O)[nH]c2=O)cc1OC -7.47%
CCc1ccc(-n2c(O)c(C=NCCN(CC)CC)c(=O)[nH]c2=O)cc1 1.67%
CC(=O)N1CCN(c2ccc(N=Cc3c(O)n(Cc4ccccc4)c(=O)[nH]c3=O)cc2)CC1 15.1%
COc1ccc(CCn2c(O)c(C=Nc3cccc(F)c3)c(=O)[nH]c2=O)cc1OC 22.7%
